Reference: the supplement of paper PMC6555819

Each sequence was assayed on RARa homodimer (NR concentration 270 nM) (assay: PBM binding z-score (relative to random genomic background probes); higher = stronger binding; sequences stand for … in GC…GCGATTGACAGCGTAGAATGAAGG).
Outline: (§1)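 Binding z-scores were set against random background probes. The data came from custom Agilent 4×180K protein-binding microarrays carrying double-stranded probes with 34-nt variable regions, incubated 1 h with ligand-free nuclear receptor dimers. Partner-specific antibodies detected binding, and scanned fluorescence was regression-normalized.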

Sequence | PBM binding z-score
TATACAGGGTCAAAGGCCCGAGTACGAATGTCGA | 0.102
TCTTGTAGCTCAAGCAGGTTAAGAAAGCCTGAGT | -0.944
TCTTGTGGATCAAAGGTTAAGAAAGCCGAAGCCT | 0.693
TCTTGTAGTTCAAGCAGGTTAAGAAAGCCTGAGT | 0.00762
CCTACTGGGCCAAAGGTCACTGATTCCAATGCTC | 1.82
TCTGCAAGGTCAACGATGGTCAGCTAATCTGCTA | 0.319
GCAGACAGGTGAAACGAAGGTAACTCAGGGTGGC | -0.536
ATCGAAAGCTCGAAGGTGAGTATACCCACCCGAA | -0.499
CATACAGGGTCAGCAAGGCCAGAGTAGGGACGGC | 0.341
TCATATCGGTAAAGGTGAAAGTCGAACGATATGA | 0.00667
CCTTACGGGTCACTGACAGGCTATAGCATTTGGA | 0.758
GTACCAAGCTGAATAGGTCGTTGATGAGTAGGCG | -0.336
CCTGGTAGGTCAATGGTCAGCTAAAGCAGCTCGC | 1.12
CGTCCAAGGTGAGCAGGTCAGTGAAAGCGACGTG | -0.389
TCATATAGGTAAACGTGAAAGTCGAACGATATGA | 0.345
TCGAGTGGGTTAGTCGGGGCATTCAGCCAACATA | 0.0202
AGAATGAGGTTGTTAAGATCAGGGAATTGCGGTC | -0.0651
CTCGAAAGGTCGGTTAAGGTGAGTATACGGATAA | 0.996
CGTAGTTGGTCAAGGTCACACACGCTATAGGTAC | 1.01
CCTGCTAGGTCAATGGTGAGCTAAAGCAGCTCGC | -0.333

Sequence | PBM binding z-score
CCTTACGTGTCAAGGTTATAGCACGGGTGGTACG | 1.18
CAAACTAGGTCAAGAGGTCAAAGTCCGCTTCCCG | 3.01
TAGCCTTGGTCAGATCGGGCCAGTATACGCTATA | -1.58
CCAGACAGGTGAAAGGGAACTCAGTCTGGTACGC | 0.262
TCGAGTAGGTTACCAATGGGGCAGTCAGCTTTCT | -1.21
TCTCGTAGATCAGCAGGTTAAGAAAGCTGGCCAA | -0.998
CGTCCAAGGCCAGAGAGGTCAGTGAATGCCGAGT | -0.0907
CCAGACAGGTGCGAAGGTAACTCAGCCTCGATTA | 0.0972
CCTATTGGGCCAAAAAGGTCATTGATGCCGATAA | 1.26
CGTCCAAGGTCAAGGTCATTGAAAGAGACTCGAA | 2.35
ATCTCTAGGTAAAGATAGTTAAGTGAATGCAAAT | 0.927
TCGTGTAGATCAAAGGTTAAGAAAGCCGAAGCCT | 0.495
ACAGACAGATGATGAAGGTAACTCAGGCTATCAT | 0.591
AGAATGAGGGCAATGAGTTGATAGCACGGGTGGC | 0.124
CCTACTGGGCCACGAAAGGTCATTTATTCAGTGA | 1.05
ACTTACGGGTCAACGAGGTTATAGAACGCGTATA | 0.996
TAGCCTAGGTCATTCAGGGGCCAGTATAGAAAGC | -0.372
GCTTACGGGTCAAAGGTTATAGCTTGAATAGAAT | 0.811
CGAACTAGGTCATGGACAGTGAATCTCCGCACGC | 0.353
CAAACTAGGTCAAAGGTCTAAGTCGAGCCAACCA | 0.718

What follows are sequences tested on RARb:RXRa (NR concentration 270 nM, RXRa partner concentration 90 nM) in the same assay as above.
Outline: as §1

Sequence | PBM binding z-score
TATACAGGGTCAAAGGCCCGAGTACGAATGTCGA | 4.33
TCTTGTAGCTCAAGCAGGTTAAGAAAGCCTGAGT | -0.012
TCTTGTGGATCAAAGGTTAAGAAAGCCGAAGCCT | 1.82
TCTTGTAGTTCAAGCAGGTTAAGAAAGCCTGAGT | 2.3
CCTACTGGGCCAAAGGTCACTGATTCCAATGCTC | 4.56
TCTGCAAGGTCAACGATGGTCAGCTAATCTGCTA | 5.27
GCAGACAGGTGAAACGAAGGTAACTCAGGGTGGC | 0.818
ATCGAAAGCTCGAAGGTGAGTATACCCACCCGAA | 0.055
CATACAGGGTCAGCAAGGCCAGAGTAGGGACGGC | 4.25
TCATATCGGTAAAGGTGAAAGTCGAACGATATGA | 1.98
CCTTACGGGTCACTGACAGGCTATAGCATTTGGA | 3.76
GTACCAAGCTGAATAGGTCGTTGATGAGTAGGCG | 0.0822
CCTGGTAGGTCAATGGTCAGCTAAAGCAGCTCGC | 3.63
CGTCCAAGGTGAGCAGGTCAGTGAAAGCGACGTG | 2.67
TCATATAGGTAAACGTGAAAGTCGAACGATATGA | 0.3
TCGAGTGGGTTAGTCGGGGCATTCAGCCAACATA | 0.514
AGAATGAGGTTGTTAAGATCAGGGAATTGCGGTC | 0.173
CTCGAAAGGTCGGTTAAGGTGAGTATACGGATAA | 3.22
CGTAGTTGGTCAAGGTCACACACGCTATAGGTAC | 4.18
CCTGCTAGGTCAATGGTGAGCTAAAGCAGCTCGC | 3.51

Sequence | PBM binding z-score
CCTTACGTGTCAAGGTTATAGCACGGGTGGTACG | 1.57
CAAACTAGGTCAAGAGGTCAAAGTCCGCTTCCCG | 5.53
TAGCCTTGGTCAGATCGGGCCAGTATACGCTATA | 0.307
CCAGACAGGTGAAAGGGAACTCAGTCTGGTACGC | 0.537
TCGAGTAGGTTACCAATGGGGCAGTCAGCTTTCT | 0.908
TCTCGTAGATCAGCAGGTTAAGAAAGCTGGCCAA | -0.0596
CGTCCAAGGCCAGAGAGGTCAGTGAATGCCGAGT | 3.41
CCAGACAGGTGCGAAGGTAACTCAGCCTCGATTA | -0.199
CCTATTGGGCCAAAAAGGTCATTGATGCCGATAA | 3.79
CGTCCAAGGTCAAGGTCATTGAAAGAGACTCGAA | 5.56
ATCTCTAGGTAAAGATAGTTAAGTGAATGCAAAT | -0.0166
TCGTGTAGATCAAAGGTTAAGAAAGCCGAAGCCT | 1.86
ACAGACAGATGATGAAGGTAACTCAGGCTATCAT | 0.13
AGAATGAGGGCAATGAGTTGATAGCACGGGTGGC | 2.04
CCTACTGGGCCACGAAAGGTCATTTATTCAGTGA | 3.78
ACTTACGGGTCAACGAGGTTATAGAACGCGTATA | 4.35
TAGCCTAGGTCATTCAGGGGCCAGTATAGAAAGC | 3.79
GCTTACGGGTCAAAGGTTATAGCTTGAATAGAAT | 4.34
CGAACTAGGTCATGGACAGTGAATCTCCGCACGC | 3.61
CAAACTAGGTCAAAGGTCTAAGTCGAGCCAACCA | 3.91
